Most compounds without a hit are left out; they make up all but 11% or so of the library.
Tau fluor counter: counter-screen for tau fibril formation inhibitors. Potency, µM (series often up to 57.7 µM). tau K18 P301L Alexa594 fluorescence, heparin fibrillization. 280,000 tested, 0.93% active; note: nearly all actives have a fitted effect of over 55% in size
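Human tau K18 P301L (15 uM unlabeled, 0.24 uM Alexa 594-labeled) in 100 mM sodium acetate pH 7 with 20 uM heparin, 6 hr at 37 C. ThT 30 uM added, 1 hr ambient; Alexa 594 FP and total fluorescence read at 555/632 nm.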
FBPA coupling cs: counter-screen for Giardia aldolase inhibitors: coupling enzyme system; coupling enzyme system counterscreen, AmpLite Red fluorescence; activity change, negative = inhibition, % at 58.2 µM, hits read low; 290,000 tested, 0.67% active; AID 2472; in the data active = activity change below about -30%
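Coupling enzymes only (glyceraldehyde-3-phosphate) + compound, at 57.5 uM final, 10 min RT; add substrate/coupling/AmpLite Red mix, 20 min RT; fluorescence ex 525/em 598 nm. Actives flag coupling-system interference.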
Tau ThT inhib: inhibitors of human tau fibril formation, thioflavin T binding. P10636. recombinant tau K18 P301L, heparin-induced fibrillization, ThT fluorescence. Potency, µM (top dose mostly 57.4 µM), usual class: inhibitors. 270,000 tested, 2.1% active. AID 1460; note: nearly all actives have a fitted effect of over 55% in size
Target sequence (P10636 561-689 P618L limits assumed): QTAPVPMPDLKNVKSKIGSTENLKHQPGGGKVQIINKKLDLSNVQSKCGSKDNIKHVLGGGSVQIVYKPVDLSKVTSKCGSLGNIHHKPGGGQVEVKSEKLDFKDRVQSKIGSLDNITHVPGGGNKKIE
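ThT emission at 510 nm, taken 1 hr after adding 30 uM dye, quantifies aggregates formed when 20 uM heparin acts on human tau K18 P301L for 6 hr at 37 C.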
Tau fibril FP: blocks human tau fibril formation measured by polarization | Potency, µM (titrated, usually from 57.7 µM), actives largely listed as inhibitors | K18 P301L tau heparin fibrillization, Alexa594 FP, 6 h | P10636 | AID 1468 | 280,000 tested, 0.39% active; note: nearly all actives have a fitted effect of over 55% in size
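Recombinant K18 P301L […], labeled with Alexa 594 at 0.24 uM over 15 uM unlabeled; heparin inducer 20 uM final; 37 C, 6 hr; FP endpoint.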
G9a block: inhibitors of human histone lysine methyltransferase G9a. G9a H3K9 monomethylation, AlphaScreen, 2 h. Potency, µM (top dose mostly 102 µM), hits mostly inhibitors. 350,000 tested, 8.8% active. AID 504332; note: nearly all actives have a fitted effect of over 75% in size
Target sequence (Q96KQ7 913-1193 limits assumed): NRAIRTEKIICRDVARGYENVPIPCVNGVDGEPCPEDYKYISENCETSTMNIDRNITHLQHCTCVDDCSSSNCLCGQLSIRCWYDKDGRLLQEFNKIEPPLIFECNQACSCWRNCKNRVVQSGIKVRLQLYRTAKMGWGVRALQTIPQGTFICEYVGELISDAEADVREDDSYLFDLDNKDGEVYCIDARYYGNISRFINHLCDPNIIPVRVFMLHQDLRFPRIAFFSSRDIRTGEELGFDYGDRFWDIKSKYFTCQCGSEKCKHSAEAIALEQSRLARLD
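Quantitative HTS format: methyltransferase activity on a biotin-tagged H3K9 peptide is measured by AlphaScreen, using a rabbit anti-monomethyl-H3K9 antibody with streptavidin donor and anti-IgG acceptor beads. Final levels are 20 nM enzyme, 500 nM peptide, 20 uM SAM; 2 h RT.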
Sfp inh: inhibitors of Bacillus subtilis Sfp phosphopantetheinyl transferase; 310,000 tested, 3.5% active; Potency, µM, hits mostly inhibitors; Biochemical Sfp PPTase activity, qHTS; Q9F4F7;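 note: the enzyme is Sfp with the accession as filed and its product quenches rhodamine fluorescence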
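Compounds were incubated with enzyme (final 15 nM) for 15 min at room temperature before substrate addition started the reaction. Fluorescence at 525 nm excitation, 598 nm emission was recorded immediately and after 30 minutes.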
Hits are given with their value; - = inactive; ? = inconclusive; . = no result given; [ ] = dose if it differs, or a comment. Unless noted, calls come from the whole dose curve; as a rule, active = well fitted curve in the direction sought with a large enough effect; inconclusive = small, poorly fitted or top-dose-only effect, or another doubt; inactive = no such curve, though single readings can be large; an effect the other way counts as inactive or inconclusive.

SMILES | Tau fluor counter | FBPA coupling cs | Tau ThT inhib | Tau fibril FP | G9a block | Sfp inh
COC(=O)Nc1nc(C)c(C(=O)N(C)C)s1 | - | - | - | - | -[12.7 µM] | -
NC(=O)N1CCC2(CC1)NC(=O)N(c1ccccc1)N2 | - | - | - | - | 7.9µM | -
C=CCN1C(=O)/C(=C\c2ccc(OC(=O)c3ccco3)c(OC)c2)SC1=S | ? | - | ? | - | 14µM | -
O=C(CCN1CCC(c2ccccc2)C1)c1ccccc1 (centres undefined) | - | - | - | - | . | -
COc1ccc(-c2c3c(=O)n(C)c(=O)n(C)c3cn2-c2ccccc2O)cc1 | - | - | - | - | ? | -
O=[N+]([O-])c1ccc(S(=O)(=O)N(CCCN2CCOCC2)Cc2cccs2)cc1 | - | - | - | - | 35µM | -
Cc1ccc(-c2csc(N3CCN(CCCn4c(-c5ccncc5)nc5ccccc54)CC3)n2)cc1 | . | - | . | . | 50µM | -
O=C(CCCN1C(=O)/C(=C/c2ccco2)SC1=S)Nc1ccccc1C(=O)O | - | - | ? | - | . | 50µM
O=C(Nc1nc2ccc(F)cc2s1)C1=COCCO1 | . | . | . | . | 50µM | .
O=C1NC2=C(CCc3ccccc32)C(c2ccccc2)N1 (centres undefined) | - | - | ? | - | 45µM | -
COCCN1C(=S)N[C@@H](c2ccccc2)C(C(=O)OC)=C1C | . | - | . | . | -[12.7 µM] | -
COc1cc(N2CCCC2)c(OC)cc1/C=C(/C#N)c1ccc(F)cc1 | ? | - | ? | - | 1.6µM | ?
O=C(CN1CCN(c2ccccn2)CC1)NCCc1ccccc1 | - | - | - | - | - | -
O=C(O)CN1C(=O)/C(=C\c2cccc(OCc3ccc(F)cc3)c2)SC1=S | . | - | . | . | 45µM | -
O=C1c2cc(S(=O)(=O)NCCO)ccc2-c2ccc(S(=O)(=O)NCCO)cc21 | - | - | - | - | - | -
COCc1cc(C(C)=O)ccc1OCC(=O)Nc1ccc(NC(C)=O)cc1 | ? | - | - | - | - | -
COc1cccc(CC(=O)Nc2cccc3ccccc23)c1 | . | - | . | . | - | -
Cc1cc(C)c([N+](=O)[O-])cc1-c1ccc(/C=N/c2c(-c3ccco3)nc3ccccn23)o1 | 25µM[quencher] | - | 5µM | ? | -[0.501 µM] | ?
O=C1c2cccc3c(N4CCCCC4)ccc(c23)C(=O)N1c1ccccn1 | - | - | ? | - | - | -
CCCCNC(=O)/C(=C/c1ccco1)NC(=O)c1ccco1 | . | - | . | . | - | -
COc1ccc(NC(=O)c2cc3nc(-c4ccc(C)c(C)c4)cc(C(F)(F)F)n3n2)cc1 | - | . | ? | - | - | .
CCc1cc2ccc(OC)cc2nc1SCC(=O)NNC(=O)c1ccco1 | - | - | ? | - | 50.1µM | -
O=C1C=CC2(OCCCO2)C(Br)=C1 | -[11.6 µM] | - | -[11.5 µM] | -[11.6 µM] | . | -
CCOC(=O)C(N)CSC1CC(=O)N(c2ccc(OC)cc2)C1=O (centres undefined) | . | - | . | . | 45µM | -
CCC(C)NCCOc1ccc(C)cc1[N+](=O)[O-] (centres undefined) | - | - | - | - | 11µM | -
SMILES | Tau fluor counter | FBPA coupling cs | Tau ThT inhib | Tau fibril FP | G9a block | Sfp inh
COCc1nnc(NC(=O)CCc2ccc(OC)cc2)s1 | . | - | . | . | . | -
CCc1ccc(NC(=O)N(CCCN2CCOCC2)Cc2cccs2)cc1 | - | - | - | - | - | -
O=C(COc1ccc(F)cc1)Nc1ccc(C(=O)OCc2cc(=O)n3nc(C4CC4)sc3n2)cc1 | - | . | - | - | - | .
CN(C)C=NC1=NN(c2cccc(C(F)(F)F)c2)CC1 | - | - | ? | - | 2.24µM | -
O=C(Cc1ccc2c(c1)CCCC2)Nc1ccccc1Br | - | - | ? | - | 44.7µM | -
O=C(NCCSc1c(-c2ccc(Cl)cc2)[nH]c2ccccc12)c1ccc(S(=O)(=O)N2CCOCC2)cc1 | 4µM[quencher] | . | - | - | - | .
CCC(Sc1ccccn1)C(=O)Nc1cccc([N+](=O)[O-])c1 (centres undefined) | - | - | - | - | . | 56.2µM
CCCOC(=O)c1c(NC(=O)/C=C/c2cnn(C)c2C)sc(C(=O)OCC)c1C | - | - | - | - | - | -
CC(C)(C)c1ccc(C(=O)N/C(=C\c2ccco2)C(=O)O)cc1 | - | - | - | - | ? | -
Cc1ccc(S(=O)(=O)N/N=C\c2cn(CC(N)=O)c3ccccc23)cc1C | . | - | . | . | 79µM | -
CCc1cccc2c(C(=O)CCl)c[nH]c12 | - | - | - | - | ? | -
Cc1cccc(OCC(=O)Nc2nnc(-c3ccco3)s2)c1 | - | - | ? | - | 50.1µM | -
CC(C)(C)C1CCc2c(sc3nc(-c4cc5cc(Br)ccc5oc4=O)[nH]c(=O)c23)C1 (centres undefined) | - | . | - | - | - | .
COc1cccc(OCCOc2ccc(/C=C3/SC(=S)NC3=O)cc2)c1 | . | - | . | . | 7.9µM | 50µM
CC(C)CCNC(=O)C1CCN(C(=O)c2cc3sccc3n2Cc2ccc(Cl)cc2)CC1 | - | . | - | - | - | .
COc1cccc(C(=O)N2CCC(n3nccc3NC(=O)C(OC)c3ccccc3)CC2)c1 (centres undefined) | . | - | . | . | - | -
Cc1cccc2sc(N(CCN(C)C)C(=O)/C=C/c3cccs3)nc12 | ? | - | - | ? | ? | 32µM
CC(C)n1nc(C(=O)N2CCN(S(=O)(=O)c3cccs3)CC2)c2ccccc2c1=O | - | - | - | - | - | -
O=C(CCc1ccccc1)NNC(=O)c1ccccc1Br | - | - | - | - | 28.2µM | -
O=C(CN1CCN(S(=O)(=O)c2ccc(Cl)cc2)CC1)c1ccc(O)c(O)c1 | . | . | . | . | . | 56.2µM
CCc1ccc(NC2=CC(=O)C(=O)c3ccccc32)cc1 | . | . | . | . | -[0.501 µM] | .
